Only some compounds are listed: those with a hit (about 7.5% of all), similar ones and a draw of the others.
FLuc modulator: qHTS profiling assay for firefly luciferase inhibitor/activator using purifed enzyme and Km concentrations of substrates (counterscreen for miR-21 project); Luciferin 4-monooxygenase (Photinus pyralis), P08659; purified FLuc, Km substrates, luminescence inhibition; Potency, µM (titrated, usually from 57.5 µM), without a hit: top-dose activity change, negative = inhibition, most hits filed as inhibitors; hit rate 6.9% among 360,000;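 further: plate controls were vehicle for no effect and reference inhibitor for full effect; nearly all actives have a fitted effect of over 55% in size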
Target sequence (P08659 whole entry, looked up): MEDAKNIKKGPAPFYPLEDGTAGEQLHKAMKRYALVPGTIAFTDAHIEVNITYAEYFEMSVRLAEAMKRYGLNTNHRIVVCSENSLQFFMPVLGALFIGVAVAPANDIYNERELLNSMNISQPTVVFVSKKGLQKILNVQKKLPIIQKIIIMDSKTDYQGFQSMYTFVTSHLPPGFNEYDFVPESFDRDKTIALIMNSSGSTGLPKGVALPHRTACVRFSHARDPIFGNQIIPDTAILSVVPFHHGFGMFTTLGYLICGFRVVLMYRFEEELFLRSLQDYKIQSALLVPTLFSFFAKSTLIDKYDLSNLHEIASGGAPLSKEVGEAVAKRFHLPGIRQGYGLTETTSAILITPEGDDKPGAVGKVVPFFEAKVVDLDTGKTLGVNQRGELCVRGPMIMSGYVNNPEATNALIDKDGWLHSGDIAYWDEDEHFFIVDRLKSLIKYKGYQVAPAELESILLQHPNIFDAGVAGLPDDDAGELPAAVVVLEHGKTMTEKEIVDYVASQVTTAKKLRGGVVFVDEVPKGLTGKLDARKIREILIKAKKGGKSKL
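Purified P. pyralis luciferase, 10 nM final, with Km-level 10 uM D-luciferin and 10 uM ATP in 50 mM Tris acetate pH 7.5, 10 mM Mg acetate, 0.01% Tween-20, 0.05% BSA; 6-point qHTS titration about 60 µM downward; luminescence read.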
SMN2 splice up: qHTS Assay for Enhancers of SMN2 Splice Variant Expression; HEK293 SMN2-luciferase splicing reporter, luminescence, 30-36 h; Potency, µM (highest dose often 46.1 µM), inactives show top-dose activity change, positive = activation, usual class: activators; hit rate 2.8% among 210,000; further: % of control where 0% means no effect; nearly all actives have a fitted effect of over 55% in size
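HEK293 cells carry an SMN2 […]–luciferase reporter in which exon 7 inclusion puts luciferase in frame. Cells were plated 10-12 h before compound addition, then incubated 30-36 h at 37C. ONE-Glo luminescence was read; sodium butyrate at 4.5 mM final served as control.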
KinaseGlo FLuc: Counterscreen for Luciferase (Kinase-Glo TM) Inhibition; Kinase-Glo luciferase, ATP luminescence, 8 min; hit rate 0.28% among 200,000; Potency, µM (series often up to 38.3 µM), inactives show at the top dose activity change, negative = inhibition, actives largely listed as inhibitors; Luciferin 4-monooxygenase (Photuris pensylvanica), Q27757; further: on the % scale 0 is the no-effect control and ±100 the full control effect; nearly all actives have a fitted effect of over 60% in size
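Inhibition of Kinase-Glo luciferase light generation was assessed at 10 uM ATP in pH 7.2 imidazole buffer, with luminescence measured after eight minutes at ambient temperature.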
ELG1 genotoxic: qHTS screen for small molecules that induce genotoxicity in human embryonic kidney (HEK293T) cells expressing luciferase-tagged ELG1 | HEK293T ELG1-luciferase reporter, luminescence, 16 h | hit rate 1.3% among 330,000 | Potency, µM (series often up to 46 µM), without a hit: at the highest dose activity change, positive = activation, actives largely listed as activators; further: % of control where 0% means no effect; nearly all actives have a fitted effect of over 60% in size
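HEK293T cells expressing luciferase-tagged ELG1 were exposed to compound or DMSO vehicle for 16 hr at 37 °C and 5% CO2. Luciferase activity was then measured with ONE-Glo after 30 min at room temperature.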
Rab9 prom act: qHTS Assay for Rab9 Promoter Activators; Huh7 Rab9 promoter-luciferase reporter, luminescence, 24 h; Potency, µM (highest dose often 9.22 µM), inactives show top-dose activation, negative = inhibition, hits mostly activators; hit rate 2.8% among 320,000; further: % of control where 0% means no effect; nearly all actives have a fitted effect of over 60% in size
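Steps: seed 1500 Huh7 Rab9-luc cells per well, rest 2 h at 37 °C; add compound in DMSO; incubate 24 h; add luciferase reagent, 10 min ambient; read luminescence.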
NPC1 promoter act: qHTS Assay for NPC1 Promoter Activators | Huh7 NPC1 promoter luciferase reporter, 24 h | Potency, µM (doses to about 9.22 µM), without a hit: top-dose activation, actives largely listed as activators | hit rate 2.4% among 320,000 | AID 485313, 2010; further: % of control where 0% means no effect; nearly all actives have a fitted effect of over 60% in size
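Stably transfected Huh7 (NPC1 promoter→luciferase), 1500 cells/well in Opti-MEM + 10% FBS, 2 h settle, then compound 24 h at 37 °C. Luminescence after 10 min with Amplite reagent.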
Active calls of the source: *; [ ] = remark or other dose. The call rests on the fitted dose curve; in most records, active means well fitted curve in the direction sought with a large enough effect; inconclusive means small, poorly fitted or top-dose-only effect, or another doubt; inactive means no such curve, though single readings can be large; an effect the other way counts as inactive or inconclusive. Potency means the concentration at half of the fitted maximal effect.

Screening COC(=O)[C@@]1(Cc2ccccc2)[C@H]2c3cc(C(=O)N(C)C)n(Cc4ccccn4)c3C[C@H]2CN1C(=O)c1ccccc1 returned SMN2 splice up -20.2% and KinaseGlo FLuc -0.6%.
O=C(NCc1ccc(Cl)cc1)C1CCCCN1S(=O)(=O)c1ccccc1 (stereo unspecified) was read as FLuc modulator 1.0%, ELG1 genotoxic -6.4%, Rab9 prom act -1.6% and NPC1 promoter act -0.4%.
Screening Cc1cc(NC(=O)c2ccccc2)ncc1NC(=O)c1ccco1 returned FLuc modulator 10.7µM*, SMN2 splice up 8.91µM*, KinaseGlo FLuc 2.24µM*, ELG1 genotoxic 1.64µM*, Rab9 prom act 1.41µM* and NPC1 promoter act 2µM*.
For Clc1ccc2nc(COc3ccccc3)[nH]c2c1 the results were FLuc modulator 12µM*, ELG1 genotoxic inconclusive, Rab9 prom act inconclusive and NPC1 promoter act -1.4%.
For CNC(=O)C(=O)N/N=C/c1ccc(Br)cc1 the results were FLuc modulator inconclusive, SMN2 splice up -1.7%, KinaseGlo FLuc -1.1%, ELG1 genotoxic 6.8%, Rab9 prom act 12.3% and NPC1 promoter act 7.1%.
Screening CCCc1cc2nnc(SCC(=O)N(C)C3CCCCC3)n2c(N)n1 returned FLuc modulator 0.8%, ELG1 genotoxic 1.3%, Rab9 prom act 2.9% and NPC1 promoter act -2.6%.
Screening Cc1cc(C)c2c(N)c(C(=O)NC3CCCC3)sc2n1 returned FLuc modulator inconclusive, SMN2 splice up 11.0%, KinaseGlo FLuc -2.4%, ELG1 genotoxic 9.7%, Rab9 prom act 23.9% and NPC1 promoter act 7.0%.
C=CCOc1c(Br)cc(/C=N/Nc2ccc(C(=O)O)cc2)cc1OCC was read as FLuc modulator 30.1µM*, SMN2 splice up 8.91µM*, KinaseGlo FLuc 1.8%, ELG1 genotoxic inconclusive, Rab9 prom act 3.55µM* and NPC1 promoter act 2.82µM*.
For COc1ccc(OCC(=O)Nc2ccccc2C(=O)NC2CC2)cc1 the results were ELG1 genotoxic 1.4%, Rab9 prom act 2.3% and NPC1 promoter act -4.1%.
O=C(N/N=C/C(Cl)=C/c1ccccc1)c1ccccc1F was read as FLuc modulator 12µM*, ELG1 genotoxic inconclusive, Rab9 prom act inconclusive and NPC1 promoter act inconclusive.
`O=C(O)c1cccc([N+](=O)[O-])c1` gave SMN2 splice up 0.4%.
For COc1ccccc1NS(=O)(=O)c1cccc(C(=O)N/N=C/c2c(CO)cnc(C)c2O)c1 the results were FLuc modulator 3.2%, ELG1 genotoxic 13.4%, Rab9 prom act -18.2% and NPC1 promoter act -2.0%.
For O=C(/C=C/c1ccco1)Nc1ccccn1 the results were FLuc modulator 6.75µM*, SMN2 splice up 8.91µM*, KinaseGlo FLuc inconclusive, ELG1 genotoxic 8.2µM*, Rab9 prom act inconclusive and NPC1 promoter act inconclusive.
Screening COc1ccc(Cn2c(SCC(=O)N3CCN(c4ccc(F)cc4)CC3)nc3ccccc32)cc1 returned FLuc modulator 1.2% and SMN2 splice up -9.3%.
CC(=O)Nc1ccc(S(=O)(=O)Nc2cccc(-c3ccc(N4CCCCCC4)nn3)c2)cc1 was read as FLuc modulator 4.78µM*.
Screening COc1ccc(N=Nc2ccc3ccccc3c2)c(O)c1 returned FLuc modulator 0.379µM*, ELG1 genotoxic 0.92µM*, Rab9 prom act 3.98µM* and NPC1 promoter act 3.16µM*.
